For 6 molecules, inhibition results are on record in ChEMBL document CHEMBL1961873, “Compounds: GSK PKIS; Assays: Nanosyn kinase panel” (2012).

The target in assay [1] is Mitogen-activated protein kinase kinase kinase kinase 4 (Homo sapiens) (UniProt O95819). The settings on record: at 1 µM.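 Further: reported figure is an averaged inhibition value.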
In assay [2] the target is Dual specificity mitogen-activated protein kinase kinase 1 (Homo sapiens) (UniProt Q02750). The following applies: at 0.1 µM.
Dual specificity mitogen-activated protein kinase kinase 1 (Homo sapiens), sequence (Q02750 whole entry): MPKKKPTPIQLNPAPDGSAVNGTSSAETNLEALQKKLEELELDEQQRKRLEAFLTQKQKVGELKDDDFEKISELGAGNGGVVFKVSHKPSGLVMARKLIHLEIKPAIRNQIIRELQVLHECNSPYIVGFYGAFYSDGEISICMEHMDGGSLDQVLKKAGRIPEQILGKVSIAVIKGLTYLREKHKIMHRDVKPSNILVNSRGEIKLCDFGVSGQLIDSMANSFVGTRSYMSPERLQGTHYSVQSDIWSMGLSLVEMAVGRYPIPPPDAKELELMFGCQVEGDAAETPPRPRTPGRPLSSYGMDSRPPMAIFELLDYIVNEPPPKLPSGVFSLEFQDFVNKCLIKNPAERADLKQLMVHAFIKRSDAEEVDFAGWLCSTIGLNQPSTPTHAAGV
The target is the same in assay [3]. The settings on record: at 1 µM.
Assay [4] addresses Misshapen-like kinase 1 (Homo sapiens) (UniProt Q8N4C8). The settings on record: at 0.1 µM.
Assay [5] shares this target. The settings on record: at 1 µM.
Assay [6] deals with T1, Serine/threonine-protein kinase 4 (Homo sapiens) (UniProt Q13043).
T1 sequence (whole entry): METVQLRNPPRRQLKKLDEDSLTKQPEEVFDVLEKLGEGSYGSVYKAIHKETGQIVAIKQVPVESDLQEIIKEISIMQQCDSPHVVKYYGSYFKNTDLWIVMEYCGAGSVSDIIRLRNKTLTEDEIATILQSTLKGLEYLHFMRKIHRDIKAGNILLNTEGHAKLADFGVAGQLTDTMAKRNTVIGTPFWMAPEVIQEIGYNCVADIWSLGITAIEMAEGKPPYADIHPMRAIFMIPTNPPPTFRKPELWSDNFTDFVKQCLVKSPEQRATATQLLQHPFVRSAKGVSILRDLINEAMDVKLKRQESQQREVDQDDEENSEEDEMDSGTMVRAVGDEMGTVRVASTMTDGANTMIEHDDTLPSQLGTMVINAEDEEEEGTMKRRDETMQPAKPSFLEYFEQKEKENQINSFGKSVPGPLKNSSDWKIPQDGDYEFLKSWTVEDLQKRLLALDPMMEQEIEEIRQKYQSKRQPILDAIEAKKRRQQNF
The settings on record: at 0.1 µM.

Assay [7] deals with T1, Serine/threonine-protein kinase 4 (Homo sapiens). The following applies: at 1 µM.
The target of assay [8] is T2, Serine/threonine-protein kinase 3 (Homo sapiens) (UniProt Q13188).
T2 sequence (whole entry): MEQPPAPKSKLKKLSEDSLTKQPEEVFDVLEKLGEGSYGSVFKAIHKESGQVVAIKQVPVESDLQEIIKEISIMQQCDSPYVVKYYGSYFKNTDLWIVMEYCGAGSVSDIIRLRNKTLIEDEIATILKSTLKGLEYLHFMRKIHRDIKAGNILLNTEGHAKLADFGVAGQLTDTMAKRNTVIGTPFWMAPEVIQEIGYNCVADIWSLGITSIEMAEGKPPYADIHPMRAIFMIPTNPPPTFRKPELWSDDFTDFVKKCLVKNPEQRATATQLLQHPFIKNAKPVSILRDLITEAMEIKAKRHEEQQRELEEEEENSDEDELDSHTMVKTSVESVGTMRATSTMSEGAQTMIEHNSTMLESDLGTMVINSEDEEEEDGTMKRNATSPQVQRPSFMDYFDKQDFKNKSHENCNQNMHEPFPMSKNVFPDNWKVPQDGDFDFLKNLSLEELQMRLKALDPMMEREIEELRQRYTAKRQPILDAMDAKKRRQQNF
The following applies: at 0.1 µM.

The target in assay [9] is T2, Serine/threonine-protein kinase 3 (Homo sapiens). The following applies: at 1 µM.
In assay [10] the target is Serine/threonine-protein kinase 26 (Homo sapiens) (UniProt Q9P289). The following applies: at 0.1 µM.
Assay [11] has the same target. The following applies: at 1 µM.
For assay [12], the target named is Serine/threonine-protein kinase PAK 1 (Homo sapiens) (UniProt Q13153). The following applies: at 0.1 µM.
Serine/threonine-protein kinase PAK 1 (Homo sapiens), sequence (Q13153 whole entry): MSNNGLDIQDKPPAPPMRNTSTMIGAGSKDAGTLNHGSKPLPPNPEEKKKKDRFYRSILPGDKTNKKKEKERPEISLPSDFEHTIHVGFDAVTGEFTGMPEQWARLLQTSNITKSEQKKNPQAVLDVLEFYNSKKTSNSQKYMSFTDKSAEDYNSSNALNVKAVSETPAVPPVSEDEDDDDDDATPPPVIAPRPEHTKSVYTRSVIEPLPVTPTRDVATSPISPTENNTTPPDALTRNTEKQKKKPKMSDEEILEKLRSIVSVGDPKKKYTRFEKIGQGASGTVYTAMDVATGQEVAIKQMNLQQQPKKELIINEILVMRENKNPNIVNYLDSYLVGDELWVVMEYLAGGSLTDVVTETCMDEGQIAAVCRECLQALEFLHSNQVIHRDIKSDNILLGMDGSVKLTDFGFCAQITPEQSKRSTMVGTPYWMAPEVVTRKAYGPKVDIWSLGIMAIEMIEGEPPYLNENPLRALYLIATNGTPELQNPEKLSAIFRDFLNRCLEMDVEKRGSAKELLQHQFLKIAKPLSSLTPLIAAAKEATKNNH
Assay [13] shares this target. The following applies: at 1 µM.
Assay [14] addresses Serine/threonine-protein kinase PAK 2 (Homo sapiens) (UniProt Q13177). The following applies: at 0.1 µM.
Assay [15] shares this target. The following applies: at 1 µM.
For assay [16], the target named is Serine/threonine-protein kinase PAK 3 (Homo sapiens) (UniProt O75914). The settings on record: at 0.1 µM.
Assay [17] shares this target. The following applies: at 1 µM.
The target of assay [18] is Serine/threonine-protein kinase PAK 5 (Homo sapiens) (UniProt Q9P286). The following applies: at 0.1 µM.
Serine/threonine-protein kinase PAK 5 (Homo sapiens), sequence (Q9P286 whole entry, looked up): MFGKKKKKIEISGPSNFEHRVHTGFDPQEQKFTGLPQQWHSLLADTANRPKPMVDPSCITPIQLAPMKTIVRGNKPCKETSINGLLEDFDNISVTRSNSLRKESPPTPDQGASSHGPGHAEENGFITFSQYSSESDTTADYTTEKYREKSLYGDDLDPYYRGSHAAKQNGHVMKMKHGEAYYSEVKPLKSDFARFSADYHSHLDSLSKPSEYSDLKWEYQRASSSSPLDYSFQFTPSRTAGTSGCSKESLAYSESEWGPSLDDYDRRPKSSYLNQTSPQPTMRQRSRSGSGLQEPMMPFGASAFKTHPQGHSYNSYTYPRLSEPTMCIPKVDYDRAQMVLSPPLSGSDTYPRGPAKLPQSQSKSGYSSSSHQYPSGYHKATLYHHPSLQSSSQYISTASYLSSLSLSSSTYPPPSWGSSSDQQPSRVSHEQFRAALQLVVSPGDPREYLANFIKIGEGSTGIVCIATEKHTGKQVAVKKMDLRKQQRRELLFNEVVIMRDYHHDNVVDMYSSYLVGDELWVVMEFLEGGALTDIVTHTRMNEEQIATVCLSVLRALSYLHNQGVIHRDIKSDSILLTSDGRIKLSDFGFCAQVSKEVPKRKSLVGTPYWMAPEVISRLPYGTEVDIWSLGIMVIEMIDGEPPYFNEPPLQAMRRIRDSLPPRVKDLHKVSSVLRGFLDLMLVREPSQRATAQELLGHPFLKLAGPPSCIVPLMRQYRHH
Assay [19] has the same target. The following applies: at 1 µM.
Assay [20] concerns the target Serine/threonine-protein kinase PAK 6 (Homo sapiens) (UniProt Q9NQU5). The settings on record: at 0.1 µM.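 Further: mean PAK6 inhibition reported from the GSK PKIS screen.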

Serine/threonine-protein kinase PAK 6 (Homo sapiens), sequence (Q9NQU5 whole entry, looked up): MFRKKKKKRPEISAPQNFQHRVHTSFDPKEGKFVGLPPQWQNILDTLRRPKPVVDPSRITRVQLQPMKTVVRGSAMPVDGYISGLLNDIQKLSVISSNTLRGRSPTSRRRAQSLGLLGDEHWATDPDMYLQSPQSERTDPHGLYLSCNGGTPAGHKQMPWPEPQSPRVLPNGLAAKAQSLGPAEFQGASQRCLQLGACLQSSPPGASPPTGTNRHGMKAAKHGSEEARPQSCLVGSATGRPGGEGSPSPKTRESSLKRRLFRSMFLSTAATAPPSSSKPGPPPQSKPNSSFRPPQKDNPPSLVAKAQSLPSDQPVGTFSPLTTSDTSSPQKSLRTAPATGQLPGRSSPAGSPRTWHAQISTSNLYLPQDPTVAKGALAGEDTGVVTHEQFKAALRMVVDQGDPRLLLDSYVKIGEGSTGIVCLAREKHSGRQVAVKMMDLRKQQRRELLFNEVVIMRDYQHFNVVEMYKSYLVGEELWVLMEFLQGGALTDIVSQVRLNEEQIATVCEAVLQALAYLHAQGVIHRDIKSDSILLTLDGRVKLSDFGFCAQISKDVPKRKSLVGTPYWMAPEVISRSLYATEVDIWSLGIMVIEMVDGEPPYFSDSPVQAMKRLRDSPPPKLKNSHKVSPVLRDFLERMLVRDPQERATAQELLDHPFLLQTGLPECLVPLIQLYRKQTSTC
Misshapen-like kinase 1 (Homo sapiens), sequence (Q8N4C8 whole entry, looked up): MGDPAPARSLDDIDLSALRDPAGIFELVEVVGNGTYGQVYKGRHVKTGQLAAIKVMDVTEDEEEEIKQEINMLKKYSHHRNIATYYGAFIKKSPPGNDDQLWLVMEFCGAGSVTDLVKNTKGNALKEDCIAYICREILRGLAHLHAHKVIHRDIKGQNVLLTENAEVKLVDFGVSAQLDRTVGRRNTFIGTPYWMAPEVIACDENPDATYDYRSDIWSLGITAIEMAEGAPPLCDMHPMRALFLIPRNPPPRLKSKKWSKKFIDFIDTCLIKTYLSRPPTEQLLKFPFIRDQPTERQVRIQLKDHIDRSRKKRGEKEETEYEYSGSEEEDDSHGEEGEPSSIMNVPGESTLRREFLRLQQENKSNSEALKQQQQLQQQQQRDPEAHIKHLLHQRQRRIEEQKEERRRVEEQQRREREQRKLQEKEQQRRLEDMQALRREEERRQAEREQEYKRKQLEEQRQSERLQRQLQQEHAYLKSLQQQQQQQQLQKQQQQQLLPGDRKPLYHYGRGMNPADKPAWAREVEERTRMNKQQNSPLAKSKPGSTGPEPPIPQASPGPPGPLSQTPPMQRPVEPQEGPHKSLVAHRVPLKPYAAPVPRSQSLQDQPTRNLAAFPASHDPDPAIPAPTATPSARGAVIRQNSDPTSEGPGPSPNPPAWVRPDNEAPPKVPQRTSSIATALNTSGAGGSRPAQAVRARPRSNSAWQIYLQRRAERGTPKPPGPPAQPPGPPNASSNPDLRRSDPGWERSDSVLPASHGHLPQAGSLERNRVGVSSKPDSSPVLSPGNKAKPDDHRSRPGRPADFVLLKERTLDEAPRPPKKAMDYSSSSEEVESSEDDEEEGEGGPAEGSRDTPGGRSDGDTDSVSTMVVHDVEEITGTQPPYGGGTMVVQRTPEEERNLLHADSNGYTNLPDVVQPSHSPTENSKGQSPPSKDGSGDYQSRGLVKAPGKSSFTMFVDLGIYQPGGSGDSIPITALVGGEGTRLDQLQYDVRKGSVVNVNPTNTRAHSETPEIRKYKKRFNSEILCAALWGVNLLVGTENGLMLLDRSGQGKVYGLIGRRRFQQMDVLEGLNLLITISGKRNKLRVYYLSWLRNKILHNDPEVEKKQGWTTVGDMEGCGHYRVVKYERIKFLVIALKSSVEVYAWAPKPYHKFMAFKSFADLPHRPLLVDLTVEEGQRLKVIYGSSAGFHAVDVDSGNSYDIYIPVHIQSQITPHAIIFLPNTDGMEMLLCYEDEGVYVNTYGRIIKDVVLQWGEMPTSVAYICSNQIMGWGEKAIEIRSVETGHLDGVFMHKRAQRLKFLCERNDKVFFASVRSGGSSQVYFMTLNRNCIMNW
Mitogen-activated protein kinase kinase kinase kinase 4 (Homo sapiens), sequence (O95819 2-1239 limits assumed): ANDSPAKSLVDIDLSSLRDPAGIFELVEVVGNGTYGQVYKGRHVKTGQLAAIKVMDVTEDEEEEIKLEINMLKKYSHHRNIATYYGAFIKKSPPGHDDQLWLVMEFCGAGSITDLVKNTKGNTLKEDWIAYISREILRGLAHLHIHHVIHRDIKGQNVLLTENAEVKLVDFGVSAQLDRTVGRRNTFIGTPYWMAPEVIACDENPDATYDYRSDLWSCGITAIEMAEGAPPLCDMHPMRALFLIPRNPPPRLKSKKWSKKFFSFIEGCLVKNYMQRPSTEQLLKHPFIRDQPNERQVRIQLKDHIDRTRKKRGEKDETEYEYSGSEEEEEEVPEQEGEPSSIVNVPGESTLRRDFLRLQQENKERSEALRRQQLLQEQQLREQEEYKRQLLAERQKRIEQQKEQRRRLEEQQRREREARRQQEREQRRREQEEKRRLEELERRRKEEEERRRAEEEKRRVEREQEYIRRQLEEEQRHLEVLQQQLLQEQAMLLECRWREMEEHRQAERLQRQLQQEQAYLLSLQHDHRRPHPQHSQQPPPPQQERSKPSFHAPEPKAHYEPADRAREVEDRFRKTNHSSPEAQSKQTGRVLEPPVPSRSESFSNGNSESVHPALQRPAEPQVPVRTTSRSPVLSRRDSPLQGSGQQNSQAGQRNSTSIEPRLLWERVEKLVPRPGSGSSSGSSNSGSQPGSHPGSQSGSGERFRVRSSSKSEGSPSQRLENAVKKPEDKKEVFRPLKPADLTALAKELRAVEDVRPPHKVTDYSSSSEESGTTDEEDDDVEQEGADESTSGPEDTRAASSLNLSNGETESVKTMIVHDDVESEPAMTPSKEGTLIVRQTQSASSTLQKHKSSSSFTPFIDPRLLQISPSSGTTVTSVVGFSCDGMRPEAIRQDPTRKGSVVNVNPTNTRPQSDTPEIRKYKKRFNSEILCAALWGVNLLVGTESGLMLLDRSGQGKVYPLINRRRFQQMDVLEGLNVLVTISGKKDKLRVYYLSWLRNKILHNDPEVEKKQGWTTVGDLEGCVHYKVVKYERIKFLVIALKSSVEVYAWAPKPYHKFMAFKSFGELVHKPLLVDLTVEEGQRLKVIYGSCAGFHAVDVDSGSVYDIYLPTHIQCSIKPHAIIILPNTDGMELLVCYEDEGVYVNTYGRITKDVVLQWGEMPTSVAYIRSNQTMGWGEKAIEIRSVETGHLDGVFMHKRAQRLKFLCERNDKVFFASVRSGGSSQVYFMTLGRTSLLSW

Regarding `CCNC(=O)O[C@H]1CN[C@H](C#Cc2cc3ncnc(Nc4ccc(OCc5cccc(F)c5)c(Cl)c4)c3s2)C1`, the inhibition (as a rule, the change of the read-out against control, counted positive when it falls) in assay [1] was 5.98%; in assay [2], 2.35%; in assay [3], 1.8%; in assay [4] it was 4.31%; in assay [5] it was 5.58%; in assay [6], 5.6%. The inhibition in assay [7] is 5.6%; in [8] it was 6.17%; in [9] it was 5.21%; in assay [10], -1.55%; in assay [11], -0.79%; in assay [12], 1.87%. The inhibition in assay [13] came out at 8.64%; in assay [14], 1.21%; in [15], 1.91%; in [16] it was 3.71%; in assay [17], 3.15%; in assay [18], 5.88%. Further, the inhibition is 2.54% in [19] and 8.13% in assay [20].

Take `CC(=O)NCc1cccc(C#Cc2cncnc2Nc2ccc(OCc3cccc(F)c3)c(Cl)c2)c1`: the inhibition in [1] amounted to 7.74%; in assay [2], 1.45%; in assay [3], 1.08%; in assay [4] it was 2.48%; in assay [5], 8.64%; in assay [6] it was 1.57%. Further, the inhibition was 5.79% in assay [7]; 0.67% in [8]; 3.55% in assay [9]; -0.27% in [10]; 2.49% in assay [11]; 4.19% in assay [12]. Also, the inhibition in [13] was 4.46%; in [14], -0.34%; in assay [15], -0.13%; in [16], -0.22%; in assay [17] it was 0.22%; in [18] it was 2.64%. The inhibition in [19] was -5.66%; in assay [20], 3.99%.

In the case of `COc1cc2ncn(-c3cc(OCc4ccccc4C(F)(F)F)c(C(=O)N(C)C)s3)c2cc1OC`, the inhibition in [1] is 2.4%; in assay [2], 0.8%; in [3], 1.58%; in [4], 1.7%; in assay [5] it was 2.67%; in assay [6], -0.01%. For the same molecule, the inhibition is 3.43% in assay [7]; 1.15% in assay [8]; 4.03% in assay [9]; 0% in [10]; 3.36% in assay [11]; -0.17% in assay [12]. Besides, the inhibition in [13] was -2.04%; in assay [14], -1.09%; in assay [15] it was -0.86%; in assay [16] it was -0.48%; in [17], -0.61%; in [18], -6.21%. The inhibition is 0.3% in assay [19] and -7.29% in [20].

Consider `COC(=O)Nc1nc2ccc(S(=O)(=O)c3ccc(NC(=O)Nc4cc(C(F)(F)F)ccc4F)cc3)cc2[nH]1`, for which the inhibition in assay [1] amounted to 6.09%; in [2], 2.83%; in assay [3], 2.72%; in [4] it was 5.17%; in [5] it was 8.15%; in [6], 3.71%. Also, the inhibition in [7] is 4.43%; in [8], 4%; in assay [9], 3.06%; in assay [10] it was 0.89%; in assay [11], -2.57%; in assay [12], 5.36%. The inhibition is 4.48% in assay [13]; 2.17% in [14]; 1.9% in assay [15]; 2.62% in [16]; 3.11% in assay [17]; -4.37% in [18]. Further, the inhibition in [19] was -3.51%; in assay [20] it was -3.27%.

In the case of `O=C(Nc1n[nH]c2cc(-c3ccc(F)cc3)ccc12)C1CC1`, the inhibition in [1] was found to be 70.1%; in assay [2], 3.48%; in assay [3], 3.42%; in assay [4], 16.2%; in [5] it was 56%; in assay [6], 2.34%. Moreover, the inhibition is 4.72% in assay [7]; 2.91% in assay [8]; 4.55% in [9]; -1.43% in assay [10]; -1.27% in assay [11]; 5.64% in [12]. For the same molecule, the inhibition is 5.57% in [13]; 1.33% in assay [14]; 0.78% in [15]; 3.25% in assay [16]; 3.1% in assay [17]; 4.4% in assay [18]. The inhibition in [19] is -1.87%; in [20], 2.33%.

Take `CNC(=O)c1cncc(/C=C/c2ccccc2Cl)c1`: the inhibition is 15.2% in assay [1]; -0.39% in [2]; 2.24% in [3]; 2.28% in assay [4]; 15.4% in [5]; 4.63% in [6]. Besides, the inhibition turned out to be 7.5% in assay [7]; 5.87% in assay [8]; 7.94% in assay [9]; 1.78% in [10]; 1.7% in assay [11]; 0.81% in [12]. Further, the inhibition in assay [13] is 1.33%; in assay [14] it was 0.07%; in assay [15], -0.55%; in [16], 0.06%; in assay [17], 0.54%; in assay [18], 6.76%. Also, the inhibition in assay [19] is 4.3%; in assay [20], 8.93%.
